According to PubChem BioAssay AID624071 (Southern Research Specialized Biocontainment Screening …, 2012):
A number with no mark means an inactive call. How the calls were made is not given here.

Assay: protection of cells from dengue-induced CPE – secondary screen, flavivirus guanylyltransferase probe project (AID 624071)
Details: Dengue virus CPE inhibition assay, cell viability; series mostly up to 100 µM; CPE inhibition: at the top concentration

SMILES	CPE inhibition [%]
O=S(=O)(Nc1cc(SCc2ccccc2)c(O)c2ccccc12)c1ccc(Cl)cc1	0
O=[N+]([O-])c1cccc(S(=O)(=O)Nc2cc(Sc3nc4ccccc4s3)c(O)c3ccccc23)c1	0
Cc1cc(C)c(S(=O)(=O)Nc2cc(SCC(=O)O)c(O)c3ccccc23)c(C)c1	0
O=C(O)CSc1cc(NS(=O)(=O)c2ccc(F)cc2)c2ccccc2c1O	0
O=[N+]([O-])c1cccc(S(=O)(=O)Nc2cc(SCc3ccccc3)c(O)c3ccccc23)c1	0
Cc1ccc(S(=O)(=O)Nc2cc(Sc3nc(C)cc(C)n3)c(O)c3ccccc23)cc1	0
Cn1c(=O)c2[nH]c(-c3ccccc3)c(O)c2n(C)c1=O	0
O=S(=O)(Nc1cc(Sc2ccccc2)c(O)c2ccccc12)c1ccc(F)cc1	0
Cc1cc(F)ccc1S(=O)(=O)Nc1cc(SCC(=O)O)c(O)c2ccccc12	0
O=C(O)CSc1cc(NS(=O)(=O)c2cccc([N+](=O)[O-])c2)c2ccccc2c1O	0
Cc1ccc(S(=O)(=O)Nc2cc(SCC(=O)O)c(O)c3ccccc23)cc1	0
O=S(=O)(Nc1cc(Sc2ncn[nH]2)c(O)c2ccccc12)c1ccc(F)cc1	0
O=C(O)CSc1cc(NS(=O)(=O)c2ccc(Br)cc2)c2ccccc2c1O	0
COc1ccc(OC)c(S(=O)(=O)Nc2cc(SCC(=O)O)c(O)c3ccccc23)c1	0
Cn1c(=O)c2[nH]c(-c3ccc(Cl)cc3)c(O)c2n(C)c1=O	0
O=C(O)CSc1cc(NS(=O)(=O)c2cccc3cccnc23)c2ccccc2c1O	0
O=C(O)CSc1cc(NS(=O)(=O)c2ccc(Cl)cc2)c2ccccc2c1O	0
O=S(=O)(Nc1cc(Cl)c(O)c2ccccc12)c1ccc(F)cc1	0
